# The supplement of paper PMC8728848
# This excerpt belongs to a sample that is enriched for the strongest signals.
# Key:
# Experiment in all cases: glycan array binding signal (z-score within array); higher = stronger binding
# Conditions in all cases: glycan notation: IUPAC condensed, linker removed
# [1] = target: Fuc(a1-2)Gal
# Outline: (§1)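 The binding signal is a Z-score computed within each array and averaged over linkers. Arrays of the same protein sequence at different concentrations or buffers were also averaged together. Data originate from 3228 arrays in the Consortium for Functional Glycomics database, kept only where the protein sequence was available.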
# [2] = target: Fuc(a1-2)Gal(b1-3)GlcNAc(b1-2)Man(a1-3)[Fuc(a1-2)Gal(b1-3)GlcNAc(b1-2)Man(a1-6)]Man(b1-4)GlcNAc(b1-4)GlcNAc
# Outline: as §1
# [3] = target: Fuc(a1-2)Gal(b1-3)GlcNAc(b1-3)[Neu5Ac(a2-6)Gal(b1-4)GlcNAc(b1-6)]Gal(b1-4)Glc
# Outline: as §1
# [4] = target: Fuc(a1-2)Gal(b1-4)Fuc(a1-3)]GlcNAc(b1-2)Man(a1-3)[Fuc(a1-2)Gal(b1-4)[Fuc(a1-3)]GlcNAc(b1-2)Man(a1-6)]Man(b1-4)GlcNAc(b1-4)GlcNAc
# Outline: as §1
# [5] = target: Fuc(a1-2)Gal(b1-4)GlcNAc(b1-3)Gal(b1-4)GlcNAc(b1-2)Man(a1-3)[Fuc(a1-2)Gal(b1-4)GlcNAc(b1-3)Gal(b1-4)GlcNAc(b1-2)Man(a1-6)]Man(b1-4)GlcNAc(b1-4)GlcNAc
# Outline: as §1
# [6] = target: Fuc(a1-2)Gal(b1-4)GlcNAc(b1-3)Gal(b1-4)GlcNAc(b1-3)Gal(b1-4)GlcNAc
# Outline: as §1
# [7] = target: Fuc(a1-2)Gal(b1-4)GlcNAc(b1-6)GalNAc
# Outline: as §1
# [8] = target: Fuc(a1-2)Gal(b1-4)[Fuc(a1-3)]GlcNAc
# Outline: as §1
# [9] = target: Fuc(a1-2)Gal(b1-4)[Fuc(a1-3)]GlcNAc(b1-2)Man(a1-3)[Fuc(a1-2)Gal(b1-4)[Fuc(a1-3)]GlcNAc(b1-2)Man(a1-6)]Man(b1-4)GlcNAc(b1-4)[Fuc(a1-6)]GlcNAc
# Outline: as §1
# [10] = target: Fuc(a1-2)Gal(b1-4)[Fuc(a1-3)]GlcNAc(b1-2)[Fuc(a1-2)Gal(b1-4)[Fuc(a1-3)]GlcNAc(b1-4)]Man(a1-3)[Fuc(a1-2)Gal(b1-4)[Fuc(a1-3)]GlcNAc(b1-2)Man(a1-6)]Man(b1-4)GlcNAc(b1-4)GlcNAc
# Outline: as §1
# [11] = target: Fuc(a1-2)Gal(b1-4)[Fuc(a1-3)]GlcNAc(b1-3)Gal(b1-4)[Fuc(a1-3)]GlcNAc
# Outline: as §1
# [12] = target: Fuc(a1-2)Gal(b1-4)[Fuc(a1-3)]GlcNAc(b1-3)Gal(b1-4)[Fuc(a1-3)]GlcNAc(b1-3)Gal(b1-4)[Fuc(a1-3)]GlcNAc
# Outline: as §1
# [13] = target: Fuc(a1-2)[Gal(a1-3)]Gal
# Outline: as §1
# [14] = target: Fuc(a1-2)[Gal(a1-3)]Gal(b1-3)GalNAc
# Outline: as §1
# [15] = target: Fuc(a1-2)[Gal(a1-3)]Gal(b1-3)GlcNAc(b1-3)GalNAc
# Outline: as §1
# [16] = target: Fuc(a1-2)[Gal(a1-4)]Gal(b1-4)GlcNAc
# Outline: as §1
# [17] = target: Fuc(a1-2)[GalNAc(a1-3)]Gal(b1-3)GalNAc(a1-3)[Fuc(a1-2)]Gal(b1-4)GlcNAc
# Outline: as §1
# [18] = target: Fuc(a1-2)[GalNAc(a1-3)]Gal(b1-4)GlcNAc(b1-2)Man
# Outline: as §1
# [19] = target: Fuc(a1-2)[GalNAc(a1-3)]Gal(b1-4)GlcNAc(b1-2)Man(a1-3)[Fuc(a1-2)[GalNAc(a1-3)]Gal(b1-4)GlcNAc(b1-2)Man(a1-6)]Man(b1-4)GlcNAc(b1-4)[Fuc(a1-6)]GlcNAc
# Outline: as §1
# [20] = target: Fuc(a1-2)[GalNAc(a1-3)]Gal(b1-4)GlcNAc(b1-3)Gal(b1-4)GlcNAc(b1-3)Gal(b1-4)GlcNAc
# Outline: as §1
# [21] = target: Fuc(a1-2)[GalNAc(b1-3)]Gal
# Outline: as §1
# [22] = target: Fuc(a1-3)[Gal3S(b1-4)]GlcNAc
# Outline: as §1
# [23] = target: Gal(a1-3)Gal(b1-4)GlcNAc(b1-6)GalNAc
# Outline: as §1
# [24] = target: Gal(b1-3)GlcNAc6S
# Outline: as §1
# [25] = target: Gal(b1-4)GlcNAc(b1-2)Man(a1-3)[Gal(b1-4)GlcNAc(b1-2)Man(a1-6)][Gal(b1-4)GlcNAc(b1-4)]Man(b1-4)GlcNAc(b1-4)[Fuc(a1-6)]GlcNAc
# Outline: as §1
# [26] = target: Gal(b1-4)GlcNAc(b1-2)[Gal(b1-4)GlcNAc(b1-6)]Man(a1-6)[Gal(b1-4)GlcNAc(b1-2)Man(a1-3)]Man(b1-4)GlcNAc(b1-4)[Fuc(a1-6)]GlcNAc
# Outline: as §1
# [27] = target: Gal(b1-4)GlcNAc(b1-3)Gal(b1-4)GlcNAc(b1-3)Gal(b1-4)GlcNAc(b1-3)Gal(b1-4)GlcNAc(b1-3)Gal(b1-4)GlcNAc(b1-2)Man(a1-3)[Gal(b1-4)GlcNAc(b1-3)Gal(b1-4)GlcNAc(b1-3)Gal(b1-4)GlcNAc(b1-3)Gal(b1-4)GlcNAc(b1-3)Gal(b1-4)GlcNAc(b1-2)Man(a1-6)]Man(b1-4)GlcNAc(b1-4)GlcNAc
# Outline: as §1
binder,measurement,setting,value
"a L Fucosidase (Streptosporangium roseum), D2B1P1_STRRD (protein) MRRKLLLVPAVGLLVIGSIFATQPVASADTPPVYEPTVESLNSHPVPQWFNDDKFGIFIHWGAYSVPAWGPRGSYAEWYGNYMNAGGSATNAHHKATYGQDFNYDAFLQQWKAEKFDPADWVKLFKDAGAKYFVLTSKHHEGMALWDSKSSGRDSVDLGPGRDLAKELFDAARKDEAKLKAGFYYSLYEWYNPAYTGRPATNPYTGAEIPYTGAPGGGDYVKDYMLPQMRELIDGYDPDIIWCDGQWEKPASYWNTAGVIADYYNKALNSGKEVAVANRCKIQSGNLDSPELDFQTPEYTVKPDIDPVKWESSRGIAHSYGYNQNEPEEDHLTSDQLVDSLVDIVSKNGNLLLDIGPKADGTIPEIQRQRLLDIGAWLKANGEAIYGTTYWNRAEEKGGPDDVRYTAKDATLYATALKWPGEQLTLGADLPVDHSTRITMLGSGARLSWSRDEQGRVVVNTPQEAGKHAYVFKIETPGVRSLLRTSSSLAKEIAPGRTISGELTVTNPGKRHTPATKLSLTVPQGWTATLGAPRVRPLGPGESVKVPISVSAPEGVAPAPYTLGLYQRTGRMGTTTALPLTVNRPNLSLGKPATQKSTGYDAPASRAVDGNTGGDWSAGSTTHTAEPEKQAWWQVDLGASARLDSVDVWNRLDCCADRLKDFWVMASDQPFTTDDLDQARTAPGVTAVHVGEQAGSPSKVKLPEGTRGRYVRIQLASPSNPLSLAEVQVRGSMARPNLSLGKPATQKSTGYDAPASRAVDGNTGGDWSAGSTTHTAEPEKQAWWQVDLGASARLDSVDVWNRLDCCADRLKDFWVMASDQPFTTDDLDQARTAPGVTAVHVGEQAGSPSKVKLPEGTRGRYVRIQLASPSNPLSLAEVQVRLEHHHHHHS",glycan array binding signal (z-score),[1],4.93
same,glycan array binding signal (z-score),[2],0.052
same,glycan array binding signal (z-score),[3],-0.56
same,glycan array binding signal (z-score),[4],0.398
same,glycan array binding signal (z-score),[5],9.35
same,glycan array binding signal (z-score),[6],4.15
same,glycan array binding signal (z-score),[7],4.78
same,glycan array binding signal (z-score),[8],3.89
same,glycan array binding signal (z-score),[9],3.58
same,glycan array binding signal (z-score),[10],0.785
same,glycan array binding signal (z-score),[11],9.04
same,glycan array binding signal (z-score),[12],5.04
same,glycan array binding signal (z-score),[13],3.18
same,glycan array binding signal (z-score),[14],-0.442
same,glycan array binding signal (z-score),[15],0.499
same,glycan array binding signal (z-score),[16],4.37
same,glycan array binding signal (z-score),[17],-0.325
same,glycan array binding signal (z-score),[18],1.44
same,glycan array binding signal (z-score),[19],0.363
same,glycan array binding signal (z-score),[20],4.02
same,glycan array binding signal (z-score),[21],-0.567
same,glycan array binding signal (z-score),[22],0.551
same,glycan array binding signal (z-score),[23],0.325
same,glycan array binding signal (z-score),[24],-0.504
same,glycan array binding signal (z-score),[25],1.72
same,glycan array binding signal (z-score),[26],-0.467
same,glycan array binding signal (z-score),[27],-0.491
